Screens: PubChem BioAssay, National Center for Advancing Translational Sciences (NCATS)
PLK1 PBD block – qHTS for Inhibitors of PLK1-PDB (polo-like kinase 1 - polo-box domain): Primary Screen; Plk1 PBD binding of FITC phosphopeptide, fluorescence polarization; Potency, µM, for inactives: max response, negative = inhibition, most hits filed as inhibitors; 360,000 compounds, 2.8% hits; AID 720504, 2013; further: potency means the concentration at half of the fitted maximal effect; series mostly up to about 57 µM; nearly all actives have a fitted effect of over 65% in size
Sfp PPTase inh – qHTS Assay for Inhibitors of Bacillus subtilis Sfp phosphopantetheinyl transferase (PPTase). 310,000 compounds, 3.5% hits. Potency, µM, for inactives: largest response in the series, negative = inhibition, hits mostly inhibitors. 4'-phosphopantetheinyl transferase ffp (Bacillus subtilis), Q9F4F7. AID 1490, 2009. Biochemical Sfp PPTase activity, qHTS;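 further: the enzyme is Sfp with the accession as filed and its product quenches rhodamine fluorescence; potency means the concentration at half of the fitted maximal effect; 0% = enzyme reaction without inhibitor and -100% = no enzyme wells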
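With Hepes-Na pH 7.6 buffer containing 10 mM MgCl2, Sfp (15 nM) modified BHQ-2-YbbR (12.5 uM) using rhodamine-CoA (5 uM). Two reads 30 minutes apart at 525/598 nm yielded each well's rate.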
VDR inhibitor – Inhibitors of the vitamin D receptor (VDR): qHTS; VDR-SRC2-3 peptide fluorescence polarization, 2 h; Potency, µM, for inactives: max response, negative = inhibition, hits mostly inhibitors; 400,000 compounds, 0.93% hits; further: potency means the concentration at half of the fitted maximal effect
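Two reagent solutions held at 4 deg C in the dark were dispensed, compounds pinned at 23 nl, and the mixture incubated 2 h at room temperature. Read-out: fluorescence polarization of VDR–SRC2-3 peptide binding.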
MmCpn inh – Inhibitors of TCP-1 ring complex (TRiC) of Methanococcus maripaludis (MmCpn): qHTS. Potency, µM (doses to about 76.9 µM), for inactives: at the highest dose activity, negative = inhibition, hits mostly inhibitors. AID 504842, 2011. purified Mm-Cpn ATPase, ADP Transcreener TR-FRET. Chaperonin Mm-Cpn (Methanococcus maripaludis). 330,000 compounds, 0.031% hits; further: potency means the concentration at half of the fitted maximal effect; nearly all actives have a fitted effect of over 80% in size
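Quantitative HTS used 25 nM Mm-CPN and 10 uM ATP in magnesium/KCl Tris buffer, pH 7.4, with 1 mM DTT. Hydrolysis ran 30 min at 37°C; ADP was read by HTRF.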
G9a inh – qHTS Assay for Inhibitors of Histone Lysine Methyltransferase G9a; G9a H3K9 monomethylation, AlphaScreen, 2 h; Potency, µM (doses to about 102 µM), for the others: at the highest dose activity, negative = inhibition, most hits filed as inhibitors; 350,000 compounds, 8.8% hits; further: potency means the concentration at half of the fitted maximal effect; nearly all actives have a fitted effect of over 75% in size
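Readings reflect AlphaScreen signal from monomethyl-H3K9 antibody detection. HMT at 20 nM; substrate b-H3K9 500 nM; cofactor SAM 20 uM; 2 h RT reaction; compounds tested as titrations in qHTS with 15 min preincubation.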
CCT chaperon mod – High-Throughput Screening for Modulators of Cytosolic Chaperonin Activity. 360,000 compounds, 0.3% hits. activity change, % (no concentration beside the values), hits read low. purified chaperonin ATPase assay, HTRF ADP detection, 30 min; in the data active means activity change below about -30%
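We incubate TRiC, 40 or 20 nM final, with library compounds at 76 uM and 10 uM ATP for 30 min at 37 °C. ADP formed is detected with Transcreener HTRF reagents after 30 min at room temperature.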
An asterisk follows results filed as active; [ ] = dose if it differs, or a comment. Rows were chosen to be rich in hits. Some 10% of all compounds tested hit in one or more screens of this group. Unless noted, the call rests on the fitted dose curve; in most records, active means well fitted curve in the direction sought with a large enough effect; inconclusive means small, poorly fitted or top-dose-only effect, or another doubt; inactive means no such curve, though single readings can be large; an effect the other way counts as inactive or inconclusive. Unless noted, on the % scale 0 is the no-effect control and ±100 the full control effect.

How did CN(C)CCNC(=O)c1c(O)c2c([nH]c1=O)CCCC2 do in these assays?
PLK1 PBD block: -0.7%; Sfp PPTase inh: 9.2%; VDR inhibitor: 0.5%; MmCpn inh: -0.1%; G9a inh: -12.6%[12.7 µM]; CCT chaperon mod: -5.3

What do the screens show for `C=CCn1c(=O)c2c(nc(Br)n2Cc2ccccc2Cl)n(C)c1=O`?
PLK1 PBD block: 29.9µM*; Sfp PPTase inh: 4.9%; VDR inhibitor: -3.5%; MmCpn inh: -6.8%; G9a inh: -3.3%[59 µM]; CCT chaperon mod: -0.1

Results for Cc1ccc(NC(=S)N(CCC(C)C)C(C)c2ccncc2)c(Cl)c1 (stereo unspecified) ?
PLK1 PBD block: -8.4%; Sfp PPTase inh: 56.2µM*; VDR inhibitor: -13.8%; MmCpn inh: -1.7%; G9a inh: -0.3%[12.7 µM]; CCT chaperon mod: -1.6

What do the screens show for `Cc1sc(NC(=O)c2ccccc2)c(C(c2ccccn2)N2CCN(CCO)CC2)c1C` (stereo unspecified)?
PLK1 PBD block: -19.5%; Sfp PPTase inh: -23.2%; VDR inhibitor: 6.3%; MmCpn inh: 3.8%; G9a inh: inconclusive; CCT chaperon mod: -0.8

What do the screens show for `c1ccc(CSc2ccc(-c3ccco3)nn2)cc1`?
PLK1 PBD block: -23.6%; Sfp PPTase inh: 31.6µM*; VDR inhibitor: -24.5%; MmCpn inh: 1.2%; G9a inh: 25.1µM*; CCT chaperon mod: -0.3

What do the screens show for `COc1ccc(S(=O)(=O)NCc2ccc(C(=O)NCCCN3CC(C)CC(C)C3)cc2)cc1` (stereo unspecified)?
PLK1 PBD block: 26.7µM*; Sfp PPTase inh: 4.8%; VDR inhibitor: -12.1%; MmCpn inh: 2.5%; G9a inh: 2.2%; CCT chaperon mod: 1.6

Results for Cc1ccc(CNC(=O)c2ccc3c(c2)N(Cc2ccccc2Cl)C(=O)CS3)cc1 ?
VDR inhibitor: -10.6%; G9a inh: 4.0%[59 µM]

What do the screens show for `Fc1ccc(-n2c(-c3ccco3)n[nH]c2=S)cc1`?
PLK1 PBD block: -6.6%; Sfp PPTase inh: 79.4µM*; VDR inhibitor: 2.6%; MmCpn inh: inconclusive; G9a inh: inconclusive; CCT chaperon mod: -1.4

What do the screens show for `O=C(CCC(=O)N1CC2CCCN2c2ccccc21)NCc1ccc(Cl)cc1` (stereo unspecified)?
VDR inhibitor: 2.3%; G9a inh: -50.9%[59 µM]

How did Cc1cc(C)c(C#N)c(SCSCc2ccccc2)n1 do in these assays?
PLK1 PBD block: inconclusive; Sfp PPTase inh: 20µM*; VDR inhibitor: -6.0%; MmCpn inh: 2.3%; G9a inh: 160.7%; CCT chaperon mod: -4.0

What do the screens show for `COC(=O)c1sc(-c2ccc(C(C)(C)C)cc2)cc1NC(=O)CSCC(=O)O`?
PLK1 PBD block: inconclusive; Sfp PPTase inh: -2.7%; VDR inhibitor: -18.2%; MmCpn inh: -18.5%; G9a inh: -26.6%; CCT chaperon mod: -0.2

Results for CCOc1ccc(NC(=O)CSc2cn(CC(=O)N3CCCCCC3)c3ccccc23)cc1 ?
VDR inhibitor: 2.4%; G9a inh: -33.6%[59 µM]

How did Cc1cc(Br)ccc1OCCN1CC(C)OC(C)C1 (stereo unspecified) do in these assays?
PLK1 PBD block: -2.1%; Sfp PPTase inh: -28.0%; VDR inhibitor: -2.0%; MmCpn inh: -5.8%; G9a inh: inconclusive; CCT chaperon mod: -7.9

How did Cc1ccc2c(c1)C(=O)C(=O)N2CCOc1ccccc1 do in these assays?
PLK1 PBD block: -13.5%; Sfp PPTase inh: -5.1%; VDR inhibitor: 79.4µM*; MmCpn inh: -1.3%; G9a inh: 44.7µM*; CCT chaperon mod: -0.8

How did COc1ccc(-c2nnc3n2N=C(c2c(OC)cccc2OC)CS3)c(OC)c1 do in these assays?
Sfp PPTase inh: 3.3%

What do the screens show for `CCC(C)(C)C1CCC(=NNC(=S)Nc2cccnc2)CC1` (stereo unspecified)?
PLK1 PBD block: -2.9%; Sfp PPTase inh: inconclusive; VDR inhibitor: -1.1%; MmCpn inh: -0.2%; G9a inh: 7.94µM*; CCT chaperon mod: 0.9
